The panel holds about 83,000 compounds, 20% with a hit somewhere; the sample as a whole holds those more often.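 Activity criterion: percent growth below 10, measured after cells in 96-well plates were exposed to a single compound concentration for 48 hours.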 Unmarked numbers belong to inactive results. The source made the active and inactive calls.

The test has as its system NCI/ADR-RES ovarian. Kind of test: NCI-60 one-dose screen, 48 h (100 = growth as untreated, 0 = no growth, -100 = all killed). To be noted: 10 µM unless noted.
With `CC(=O)OC[C@]12CC[C@@H]([C@@H](C)c3nnc(-c4ccncc4)o3)[C@@H]1[C@H]1CC[C@@H]3[C@@]4(C)CC[C@H](OC(C)=O)C(C)(C)[C@@H]4CC[C@@]3(C)[C@]1(C)CC2`, the growth was 90.6%. Consider `CN(Cc1ccccc1)c1nc(Cl)c(C2CC(c3ccccc3)=NN2c2ccccc2)s1` (stereo not given), for which the growth was 98.1%. As to `CSc1nc(C)c([N+](=O)[O-])c(N)n1`, the growth was 102%.

For the molecule `CN1CCN(Cc2ccc(NC(=O)c3cncc(C#Cc4cnc(N)c5ccc(F)cc45)c3)cc2C(F)(F)F)CC1`, the growth is 35.3%. Regarding `CN1CCN(C(=O)[C@@]2(C)CC[C@]3(C)CC[C@]4(C)C(=CC[C@@H]5[C@@]6(C)CCC(=O)NC(C)(C)[C@@H]6CC[C@]54C)[C@@H]3C2)CC1`, the growth was 59.6%.

As to `COc1ccc(/C=C2\CN(C(=O)C(Cl)Cl)C/C(=C\c3ccc(OC)cc3)C2=O)cc1`, the growth was 11.6%. Regarding `O=C(NNc1cnccn1)c1nc2cc(F)ccc2n2cccc12`, the growth was 0.226% (active). The figure for `COc1cc(/C=C2\CN(S(=O)(=O)c3ccccc3)C/C(=C\c3cc(CN4CCCCC4)c(O)c(OC)c3)C2=O)cc(CN2CCCCC2)c1O` is 5.04% (active); for `COc1ccc(/C=C/C(c2cc(OC)c(OC)c(OC)c2)n2ccnc2)cc1O` (stereo not given) it is 45.7%; for `C/C=C(/C)n1cnc2c(Nc3ccccn3)nc(Cl)nc21` it is 108%.

On to `Oc1ccc(/C=C/c2ccc(O)cc2)cc1`, for which the growth is 20.3%. The figure for `C#CCOc1cccc(-c2ncnc3cc(NC(=O)C=C)ccc23)c1` is 53.5%. Take `CCOC(=O)c1nn(CC(O)c2ccccc2)c(NC(=O)Nc2cccc(F)c2)c1C` (stereo not given): the growth was 106%. As for `O=C(N/N=C\c1ccccc1S(=O)(=O)O)N/N=C/c1ccccc1S(=O)(=O)O`, the growth is 103%. The figure for `CC[C@]12C=CCN3CC[C@@]4(c5ccc(OC)cc5N(C)[C@H]4[C@@](O)(C(=O)OC)[C@@H]1OC(=O)CCC[P+](c1ccccc1)(c1ccccc1)c1ccccc1)[C@@H]32` is 100%; for `CCCn1nc(C(=O)N(C)Cc2ccccc2)c2c1CCC(N1CCc3ccccc31)C2` (stereo not given) it is 94.4%. To `C=C1C(=O)O[C@H]2[C@H]1CC/C(COC(=O)/C=C\C(=O)NCc1ccc(Cn3c(=O)sn(CCCl)c3=O)cc1)=C\CC[C@@]1(C)O[C@@H]21` belongs 108%; to `COC(=O)c1ccc(NC(=O)Nc2ccc(C(=O)OC)cc2)cc1`, 108%. `O=C(O)c1cn(C2CC2)c2cc(N3CCN(C(=O)Nc4nc(-c5ccc(Br)cc5)cs4)CC3)c(F)cc2c1=O`: the growth was 69.4%. To `NC(=O)c1c(NC(=O)c2cccc(C(F)(F)F)c2)sc2c1CCC(=O)C2` belongs -2.23% (active). To `CC1=C(C(=O)Nc2ccccc2)C(c2ccc3c(c2)OCO3)NC(=S)N1` (stereo not given) belongs 106%. `NS(=O)(=O)c1ccc(-c2cc(-c3nnc(SCC(=O)Nc4ccc(C(=O)/C=C/c5ccc(Cl)cc5)cc4)n3-c3ccccc3)c3ccccc3n2)cc1`: the growth was 103%. In the case of `COC(=O)c1cc(Br)ccc1O`, the growth was 107%.

On to `C=C1C(=O)O[C@H]2[C@H]1CC/C(COC(=O)/C=C/C(=O)OC/C1=C/CC[C@@]3(C)O[C@H]3[C@H]3OC(=O)C(=C)[C@@H]3CC1)=C\CC[C@@]1(C)O[C@@H]21`, for which the growth is 96.5%. On to `CNC1=CC(=O)c2c(C(=O)OC)c(C)[n+]([O-])c(C)c2C1=O`, for which the growth was 70.6%. `O=C(Nc1ncccc1OCc1ccccc1)NC1CCCCCC1`: the growth is 89.7%. To `O=C1/C(=C\c2cccc3nccnc23)SC(=S)N1CCc1ccc(O)cc1` belongs 96.9%; to `O=C1/C=C/[C@@H](O)[C@@H]2C[C@@H](O)C[C@H]2/C=C/CCC[C@@H](O)CCO1`, 89.2%. The figure for `Cc1ccc(CNc2c3ccccc3nc3ccccc23)cc1` is 26.1%; for `Cc1ccnc(Nc2ccc([N+](=O)[O-])c(NCCN3CCOCC3)n2)c1` it is 43.9%; for `CSc1nn2c(-c3ccc4ccccc4c3)ccnc2c1C#N` it is 2.07% (active). To `COc1cc2nc3sc(C(=O)Nc4ccc(C(=O)OC(C)C)cc4)c(C(=O)Nc4ccc(Cl)cc4C)n3c(=O)c2cc1OC` belongs 62.3%. Take `COC(=O)/C=C1/SC(=Nc2ccc([N+](=O)[O-])cc2)N(CCc2c[nH]c3ccc(O)cc23)C1=O`: the growth was 43.9%. The figure for `O=S1(=O)C=C(c2ccccc2)C(c2ccccc2)=C1` is 8.7% (active); for `O=C(O)COc1ccc(Cl)c(Cl)c1` it is 106%; for `O=C1/C(=C/c2ccccn2)NC(=S)N1c1ccccc1Cl` it is 50.8%. Regarding `CCS/C(Nc1ccccc1)=C(\C#N)C(=O)Nc1ccc(OC)cc1`, the growth was -0.669% (active). Regarding `COc1ccc(C(=O)N2c3ccccc3Sc3ccccc32)c(C(F)(F)F)c1`, the growth is 2.91% (active). To `Cc1ccc(-c2csc(NC(=O)c3ccccc3CN3C(=O)c4ccccc4C3=O)n2)cc1` belongs 82.3%; to `CNC(=O)c1cc(Oc2cccc3nc(NC(=O)Nc4cc(C(F)(F)F)ccc4Cl)ccc23)ccn1`, 93.8%.

(Values after PubChem BioAssay (NCI).)
